The record followed here is PubChem BioAssay (NCI).

“And” between values parts separate entries of the source, which are not always exact repeats. Equal entries are not always repeated. About 83,000 compounds went through this panel and 20% of them were active in at least one assay; those are over-represented in the sample as a whole.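 Assay: single dose, 48 h. Readout: percent growth (0 = no net growth; negative = cell death). Active: <10.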 Values without a mark were called inactive. The source made the active and inactive calls.

The first assay has as its system SK-MEL-2 melanoma. In words: NCI-60 one-dose screen, 48 h (100 = growth as untreated, 0 = no growth, -100 = all killed). Particulars: 10 µM. The protocol: Growth inhibition of the SK-MEL-2 human tumor cell line is measured as a screen for anti-cancer activity. Cells are grown in 96 well plates and exposed to the test compound for 48 hours. Compounds are tested at a single concentration, which is 10^-5 M for most compounds. The reported endpoint is percent growth (GI% or GIPRCNT), where numbers from 0 - 100% represent growth inhibition, and numbers from -100% - 0 represent cell death. For example, a value of 40 represents 60% growth inhibition. A value of 0 means no net growth occurred over the course of the experiment. A value of -40 indicates 40% of cells at the beginning of the experiment died by the end of the experiment. A value of -100 means all cells are dead at the end of the experiment.
NCI-60 Human Tumor Cell Lines Screen was performed using the standard one-dose NCI protocol, which is described in more detail at https://dtp.cancer.gov/discovery_development/nci-60/default.htm.
Compounds with GIPRCNT values below 10 were considered active. Activity score was based on GIPRCNT using the following formula: […]
Score is 0 for GIPRCNT values of 100 or above, 50 for GIPRCNT values of 0, and 100 for GIPRCNT values of -100.
In the case of `O=C(O)CCCc1ccc(N(CCCl)CCCl)cc1`, the growth is 102% and 109%.

Staying with this assay, now noted: 10 µM unless noted.
In the case of `CN1CCN(c2ccc(Cl)cc2)CC1`, the growth was 18.1%.
Still for that read-out and setting: then `Cn1cc(-c2csc(-c3cn(CCCCN4CCOCC4)c4ccc(F)cc34)n2)c2cccnc21`, with 78.7%; and `COc1ccc(CN)cc1OC`, with 112%; and `O=C(Cc1ccccc1)c1ccccc1`, with 110%.
Turning to `C=C1C(=O)OC2CC3(C)OC3C3OC3C3=CC(OC3=O)C12` (stereo not given), the growth was 100%.
For the compound `O=[N+]([O-])c1ccc(OCc2ccc(S(=O)(=O)F)c(Cl)c2)c(Cl)c1`, the growth was 88.7%.
On the same count and under the same terms, then `COC12CC3C4=CCOC5CC(=O)N6c7ccccc7C1(CCN2C4)C6C53` (stereo not given), with 108%.
For the compound `CC[C@H](C)[C@H](NC(=O)[C@H]1CCCCN1C)C(=O)N(C)[C@H](C(=O)NC12CC(C(=O)N[C@@H](Cc3ccccc3)C[C@H](C)C(=O)OC)(C1)C2)C(C)C`, the growth is 89.3%.
The same measure, in the same setting: with `OCCN=Cc1c[nH]c2ccccc12` the figure was 109%.
On the same count and under the same terms, with `O=C=Nc1ccc(Br)cc1` the figure was 109%; with `CC(C)c1cccc(C(C)C)c1O`, 113%; with `O=c1[nH]c(=O)n(Cl)c(=O)n1Cl`, 114% and 96.7%.
Take `COc1ccc(C(C#N)C(C)=O)cc1` (stereo not given): the growth is 103%.
On the same count and under the same terms, then `Cc1cc[c-]cc1.Fc1c[c-]c(-c2ccccn2)c(F)c1.N#CCC[PH+](CCC#N)c1ccccc1.[Pt+2]`, with 59.4%; and `O=C(O)C(O)c1ccc(Cl)cc1` (stereo not given), with 106% and 118%; and `O=NN(c1ccccc1)c1ccccc1`, with 105%.
In the case of `O=C(O)c1ccc(=O)[nH]c1`, the growth was 85.4% and 102%.
Turning to `CCC(=O)C(CC(C)[N+](C)(C)C)(c1ccccc1)c1ccccc1` (stereo not given), the growth is 104%.
For `Cc1nc2ccccc2c(=O)n1-c1ccccc1F`, the growth is 105%.
Same read-out and setting: then `CC[PH+](CC)CC.O=COC1OC([S-])C(OC=O)C(OC=O)C1OC=O.[Au+]` (stereo not given), with -72.5% (active); and `CC(=O)C(N)Cc1ccccc1` (stereo not given), with 107%.
Still for that read-out and setting: with `O=C1CN2CCC1CC2` the figure was 101%; with `C[C@]12CCc3nc(-c4ccc(O)c(O)c4)sc3C1=CC[C@@H]1[C@@H]2CC[C@]2(C)C(=O)CC[C@@H]12`, 104%.
Still for that read-out and setting: with `CC1(C)C=Cc2c(ccc3c2[N+]([O-])=C2C3=C[C@@]34NC(=O)[C@]5(CCCN5C3=O)C[C@@H]4C2(C)C)O1` the figure was 69.8%.
For the compound `O=C(O)CNCP(=O)(O)O`, the growth is 98.5%.
On the same count and under the same terms, with `CC[C@H](C)[C@H](NC(=O)c1cnccn1)C(=O)N(C)[C@H](C[C@@H](OC(C)=O)c1nc(C(=O)N[C@@H](Cc2ccccc2)C[C@H](C)C(=O)OC)cs1)C(C)C` the figure was 31.3%; with `CN(C)c1ccc(N)cc1`, 94.2% and 71.7%; with `C/C=C(/C)C(=O)O[C@H]1CC[C@@]2(C)[C@@H]3CC[C@H]4[C@]5(O)C[C@H](O)[C@@]6(O)[C@@H](CN7C[C@@H](C)CC[C@H]7[C@@]6(C)O)[C@]5(O)C[C@@]42O[C@@]13O`, 0.648% (active).
Same read-out and setting: then `CCOC(=O)P(=O)(OCC)OCC`, with 113%; and `O=[N+]([O-])c1cc(Br)c(O)c(Br)c1`, with 108%.
Same read-out and setting: then `COC(=O)C1=CO[C@@H](C)[C@@H]2CN3CCc4c([nH]c5cc(OC)ccc45)[C@@H]3C[C@H]12`, with 100%.
For `CCCCOCCOP(=O)(OCCOCCCC)OCCOCCCC`, the growth was 114%.
With `O=C(O)C(Br)CBr` (stereo not given), the growth was 85.1%.
Consider `O=C1C=C(N2CC2)c2ccccc2C1=O`, for which the growth is 90.7%.
For `C[C@]12CC[C@H]3[C@@H](CC=C4c5nc(-c6ccc(Br)cc6)sc5CC[C@@]43C)[C@@H]1CC[C@@H]2O`, the growth was 101%.
For `CC[C@H](C)[C@H](NC(=O)[C@H]1CCCCN1C)C(=O)N(C)[C@H](C[C@@H](OC(C)=O)c1nc(C(=O)N[C@@H](Cc2ccccc2)C[C@H](C)C(=O)O)cs1)C(C)C`, the growth is 2.53% (active).
As to `C[N+]1(CC#CC[N+]2(C)CCCC2)CCCC1`, the growth is 98.5%.
As for `CN(C)c1ccc([N+](=O)[O-])c([N+](=O)[O-])c1`, the growth is 90% and 103%.

Still in this assay, the particulars now being: 75 µM.
Consider `O=C(O)CCCc1ccc(N(CCCl)CCCl)cc1`, for which the growth is 100%.
